Screens deposited in PubChem BioAssay by National Center for Advancing Translational Sciences (NCATS).
In the library only some 9.3% were active in any assay of this set; here they are far more common.
NPC1 prom act – NPC1 promoter activation; Potency, µM (series often up to 9.22 µM), for inactives: top-dose activation, hits mostly activators; 2.4% of 320,000 active; Huh7 NPC1 promoter luciferase reporter, 24 h; note: % of control where 0% means no effect; nearly all actives have a fitted effect of over 60% in size
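Quantitative HTS used a cell-based reporter: Huh7 cells stably bearing the NPC1 promoter upstream of luciferase were treated with compounds for 24 h, and promoter activation was read as luminescence.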
Rab9 prom act – activates the Rab9 promoter. Huh7 Rab9 promoter-luciferase reporter, luminescence, 24 h. Potency, µM (highest dose often 9.22 µM), without a hit: top-dose activation, negative = inhibition, usual class: activators. 2.8% of 320,000 active; note: % of control where 0% means no effect; nearly all actives have a fitted effect of over 60% in size
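Using Huh7 cells stably transfected with Rab9 promoter–luciferase, compounds were incubated 24 h at 37 °C, 5% CO2; luciferase luminescence was read 10 min after reagent addition.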
SMN2 splice up – SMN2 splice variant enhancement; HEK293 SMN2-luciferase splicing reporter, luminescence, 30-36 h; Potency, µM (series often up to 46.1 µM), without a hit: at the top dose activity change, positive = activation, usual class: activators; 2.8% of 210,000 active; AID 1458; note: % of control where 0% means no effect; nearly all actives have a fitted effect of over 55% in size
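qHTS luciferase splicing reporter: luminescence rises when SMN2 exon 7 is included in transfected HEK293 cells. Compound exposure lasted 30-36 h at 37C, with 4.5 mM final sodium butyrate as control, followed by a ONE-Glo read.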
ELG1 genotox – inducers of genotoxicity in HEK293T ELG1-luciferase cells. HEK293T ELG1-luciferase reporter, luminescence, 16 h. Potency, µM (series often up to 46 µM), for the others: at the top dose activity change, positive = activation, usual class: activators. 1.3% of 330,000 active; note: % of control where 0% means no effect; nearly all actives have a fitted effect of over 60% in size
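ELG1-luciferase HEK293T cells, 2,000/well; compound pinned in; 16 hr, 37 °C, 5% CO2; ONE-Glo, 30 min RT; luminescence on CCD imager.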
ELG1 repair inh – blocks ELG1-dependent DNA repair in HEK293T cells; Potency, µM (top dose mostly 46.1 µM), without a hit: at the highest dose activity change, negative = inhibition, usual class: inhibitors; 2.3% of 330,000 active; AID 504467; HEK293T ELG1-luciferase reporter, luminescence, 16 h; DNA damage induced by 5-fluorouridine; note: % is set by controls: 0 for no effect and ±100 for the full control effect; nearly all actives have a fitted effect of over 55% in size
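DMSO vehicle served as the neutral condition. Each well held 2,000 cells given 5-fluorouridine plus compound; after 16 hr at 37 °C/5% CO2, ONE-Glo was added and luciferase measured 30 min later.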
FLuc counter – counter-screen for miR-21 project: firefly luciferase inhibitors or activators; Potency, µM (titrated, usually from 57.5 µM), for the others: top-dose activity change, negative = inhibition, most hits filed as inhibitors; purified FLuc, Km substrates, luminescence inhibition; 6.9% of 360,000 active; P08659;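 note: plate controls were vehicle for no effect and reference inhibitor for full effect; nearly all actives have a fitted effect of over 55% in size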
Target sequence (P08659 whole entry, looked up): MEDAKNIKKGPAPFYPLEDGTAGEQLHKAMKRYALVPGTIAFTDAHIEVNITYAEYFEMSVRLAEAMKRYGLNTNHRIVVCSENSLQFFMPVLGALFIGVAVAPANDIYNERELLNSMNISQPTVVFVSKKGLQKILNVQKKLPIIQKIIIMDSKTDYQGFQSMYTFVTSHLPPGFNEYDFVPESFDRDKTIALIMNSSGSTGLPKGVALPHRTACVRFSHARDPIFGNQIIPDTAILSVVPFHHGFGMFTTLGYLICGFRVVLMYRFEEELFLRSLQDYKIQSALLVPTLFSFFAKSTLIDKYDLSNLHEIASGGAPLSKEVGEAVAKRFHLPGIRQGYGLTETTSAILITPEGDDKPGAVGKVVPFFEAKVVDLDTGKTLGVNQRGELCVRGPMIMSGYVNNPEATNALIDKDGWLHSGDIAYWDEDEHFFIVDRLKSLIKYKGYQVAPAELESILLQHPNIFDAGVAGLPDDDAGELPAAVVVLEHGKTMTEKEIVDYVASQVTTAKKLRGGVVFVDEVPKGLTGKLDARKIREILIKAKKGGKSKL
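Biochemical qHTS of compounds, final roughly 60 µM downward over six points, against 10 nM purified firefly luciferase using Km concentrations of substrates (10 uM D-luciferin, 10 uM ATP) in Tris acetate pH 7.5 buffer; luminescence output.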
Active calls of the source: *; [ ] = another dose, or the depositor's remark. Calls come from the whole dose curve; as a rule, active = well fitted curve in the direction sought with a large enough effect; inconclusive = small, poorly fitted or top-dose-only effect, or another doubt; inactive = no such curve, though single readings can be large; an effect the other way counts as inactive or inconclusive. Potency is the fitted concentration of half-maximal effect.

Results for Cc1c(C(=O)N2CCN(c3ccc([N+](=O)[O-])cc3)CC2)oc2ccccc12 ?
NPC1 prom act: 0%; Rab9 prom act: -11%; ELG1 genotox: 0%; ELG1 repair inh: 11µM*; FLuc counter: 4%

What do the screens show for `Cn1cccc1C(=O)OCC(=O)NC(=O)NC1CCCCC1`?
NPC1 prom act: 21%; Rab9 prom act: 25%; SMN2 splice up: 24%; ELG1 genotox: 12%; ELG1 repair inh: inconclusive; FLuc counter: -19%

Results for COc1ccc(-c2cc(=O)n(-c3ccc([N+](=O)[O-])cc3)[nH]2)cc1 ?
NPC1 prom act: -1%; Rab9 prom act: -5%; SMN2 splice up: 9%; ELG1 genotox: 1%; ELG1 repair inh: inconclusive; FLuc counter: 21µM*

Results for CCS(=O)(=O)c1nc(S(=O)(=O)c2ccc(Cl)cc2)c(NCCOC)s1 ?
NPC1 prom act: 0%; Rab9 prom act: 1%; ELG1 genotox: -1%; ELG1 repair inh: 19%; FLuc counter: -2%

How did Cc1c(/C=N/NC(=O)c2cc(=O)[nH]c(=O)[nH]2)c2ccccn2c1C(=O)c1ccccc1 do in these assays?
NPC1 prom act: 0%; Rab9 prom act: -2%; SMN2 splice up: -16%; ELG1 genotox: -2%; ELG1 repair inh: -2%; FLuc counter: 24µM*

Results for Clc1ccc(-c2cn3cccnc3n2)cc1Cl ?
NPC1 prom act: inconclusive; Rab9 prom act: inconclusive; SMN2 splice up: inconclusive; ELG1 genotox: inconclusive; ELG1 repair inh: inconclusive; FLuc counter: 17µM*

How did CC(C)c1ccc(CNc2ncccn2)cc1 do in these assays?
NPC1 prom act: inconclusive; Rab9 prom act: inconclusive; ELG1 genotox: inconclusive; ELG1 repair inh: inconclusive; FLuc counter: 13µM*

What do the screens show for `O=C(CSc1ccc2ccccc2n1)N/N=C/c1ccc(O)cc1`?
NPC1 prom act: -2%; Rab9 prom act: 2%; ELG1 genotox: 2%; ELG1 repair inh: -9%; FLuc counter: inconclusive

How did CN(C)c1ccc(C=C2C(=O)OC(C)(C(C)(C)C)OC2=O)cc1 (stereo unspecified) do in these assays?
NPC1 prom act: -1%; Rab9 prom act: 7%; SMN2 splice up: 3%; ELG1 genotox: 0%; ELG1 repair inh: 4%; FLuc counter: 9.5µM*

Results for Cc1cccc2cc(CN(Cc3cccs3)C(=S)NCC3CCCO3)c(=O)[nH]c12 (stereo unspecified) ?
NPC1 prom act: -5%; Rab9 prom act: -4%; SMN2 splice up: -43%; ELG1 genotox: -4%; ELG1 repair inh: 16µM*; FLuc counter: 8%

What do the screens show for `O=C(CSC1=NCCS1)Nc1nc2c(s1)CCCC2`?
NPC1 prom act: inconclusive; Rab9 prom act: inconclusive; SMN2 splice up: 30%; ELG1 genotox: 8%; ELG1 repair inh: inconclusive; FLuc counter: 17µM*

What do the screens show for `COc1ccc(N2CCN(C(=O)COc3ccc4ccccc4c3)CC2)cc1`?
NPC1 prom act: -3%; Rab9 prom act: -1%; SMN2 splice up: 1%; ELG1 genotox: 0%; ELG1 repair inh: 6%; FLuc counter: -2%

How did CCOc1ccc(NC(=O)Nc2ccc3nccnc3c2)cc1 do in these assays?
NPC1 prom act: 0%; Rab9 prom act: 5%; SMN2 splice up: -22%; ELG1 genotox: -12%; ELG1 repair inh: inconclusive; FLuc counter: 19µM*

How did O=c1cc(-c2cc(O)c(O)c(O)c2)oc2cc(O)cc(O)c12 do in these assays?
SMN2 splice up: -7%

Results for Cc1ccc(N2CC(C(=O)OCC(=O)Nc3ccccc3C)CC2=O)cc1 (stereo unspecified) ?
NPC1 prom act: -4%; Rab9 prom act: -3%; ELG1 genotox: 0%; ELG1 repair inh: 24%; FLuc counter: -1%

What do the screens show for `On1c2c(c3c4nonc4ccc31)CCCC2`?
NPC1 prom act: 8%; Rab9 prom act: 0%; SMN2 splice up: 5%; ELG1 genotox: 1%; ELG1 repair inh: 13µM*; FLuc counter: -12%

What do the screens show for `O=c1[nH][nH]c(C(F)(F)F)c1C=Nc1ccccc1Cl`?
NPC1 prom act: -4%; Rab9 prom act: 1%; SMN2 splice up: -9%; ELG1 genotox: 0%; ELG1 repair inh: -6%; FLuc counter: inconclusive

How did Cc1sc2ncn(CC(=O)NCCCC(=O)N3CCCCC3)c(=O)c2c1C do in these assays?
NPC1 prom act: -2%; Rab9 prom act: 0%; ELG1 genotox: 0%; ELG1 repair inh: -11%; FLuc counter: 3%

How did CC1CCN(Cc2c(O)ccc3c(=O)c(-c4ccc(Cl)cc4)c(C(F)(F)F)oc23)CC1 do in these assays?
SMN2 splice up: -3%; FLuc counter: 0%

What do the screens show for `CC(=O)c1cccc(NC(=O)c2noc3c2CCc2ccccc2-3)c1`?
NPC1 prom act: 4µM*; Rab9 prom act: 2.5µM*; SMN2 splice up: 3.5µM*; ELG1 genotox: inconclusive; ELG1 repair inh: inconclusive; FLuc counter: 2.4µM*

What do the screens show for `O=C(Nc1ccc2oc(-c3ccccc3F)nc2c1)c1ccc2c(c1)OCCO2`?
NPC1 prom act: 14%; Rab9 prom act: 21%; SMN2 splice up: -39%; ELG1 genotox: -16%; ELG1 repair inh: inconclusive; FLuc counter: 6.7µM*

What do the screens show for `C/C=C(/C)C#N`?
SMN2 splice up: -37%

Results for Cc1ccc2scc(N3CCN(c4ccc(F)cc4)CC3)c(=O)c2c1 ?
FLuc counter: -12%

How did CCC(C)(C)C1CCC2(CC1)NC(=O)N(CC(=O)Nc1cc(C(F)(F)F)ccc1N1CCOCC1)C2=O (stereo unspecified) do in these assays?
NPC1 prom act: -1%; Rab9 prom act: -2%; ELG1 genotox: 0%; ELG1 repair inh: 3%; FLuc counter: 1%

Results for COC(=O)C1C(=O)C2=C(CC1C)NC(C)=C(C(=O)OCc1ccc(OC)cc1)C2c1ccc(C)o1 (stereo unspecified) ?
NPC1 prom act: 0%; Rab9 prom act: -3%; SMN2 splice up: inconclusive; ELG1 genotox: -2%; ELG1 repair inh: inconclusive; FLuc counter: 1%

How did CCOC(=O)c1c(C)oc2ncnc(Nc3ccc(CC)cc3)c12 do in these assays?
SMN2 splice up: -1%; FLuc counter: -1%
